# Screening data from PubChem.
# KB-V1 MDR tox: kills drug-selected multidrug resistant KB-V1 cells. KB-V1 MDR cells viability, CellTiter-Glo, 72 h. Potency, µM (doses to about 46.1 µM), hits mostly cytotoxic. 400,000 tested, 3.4% active; further: potency means the concentration at half of the fitted maximal effect; on the % scale 0 is the no-effect control and ±100 the full control effect; nearly all actives have a fitted effect of over 60% in size
#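 Cytotoxicity toward P-gp-expressing KB-V1 cells was determined as loss of CellTiter-Glo luminescence after 72 h at 37 degrees C. Compounds were tested in quantitative HTS format across a concentration range, with curves fitted to normalized data.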
# MCF10A rerep: inducers of DNA re-replication in MCF 10A breast cells. Potency, µM (highest dose often 46.1 µM), without a hit: at the top dose activity, positive = re-replication, actives largely listed as activators. 350,000 tested, 2.9% active. AID 624296. MCF 10A DNA re-replication, Hoechst nuclear intensity, 48 h; further: potency means the concentration at half of the fitted maximal effect; % of control where 0% means no effect; nearly all actives have a fitted effect of over 50% in size
# SW480 rereplic: DNA re-replication induction in SW480 cells. SW480 DNA re-replication, Hoechst DNA content imaging, 48 h. Potency, µM (doses to about 46.1 µM), without a hit: at the top dose re-replication activation, usual class: activators. 340,000 tested, 1.8% active. AID 624297; further: potency means the concentration at half of the fitted maximal effect; % of control where 0% means no effect; nearly all actives have a fitted effect of over 55% in size
#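 Hoechst fluorescence of nuclei (405 nm excitation, 500-530 nm emission) measured by plate-scanning imager after 48 hr compound exposure at 37 C; re-replication scored as increased number of nuclei with elevated intensity.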
# D3 antag: D3 dopamine receptor (human) antagonism | D3R cells, DiscoveRx beta-arrestin luminescence, antagonist mode; stronger effect = lower value | max response, negative = inhibition, % | 360,000 tested, 2.5% active | AID 652054; in the data active means max response below about -50%; inconclusive means no clear call, values can overlap the other calls; further: on the % scale 0 is the no-effect control and ±100 the full control effect
# Target sequence (P35462 whole entry, looked up): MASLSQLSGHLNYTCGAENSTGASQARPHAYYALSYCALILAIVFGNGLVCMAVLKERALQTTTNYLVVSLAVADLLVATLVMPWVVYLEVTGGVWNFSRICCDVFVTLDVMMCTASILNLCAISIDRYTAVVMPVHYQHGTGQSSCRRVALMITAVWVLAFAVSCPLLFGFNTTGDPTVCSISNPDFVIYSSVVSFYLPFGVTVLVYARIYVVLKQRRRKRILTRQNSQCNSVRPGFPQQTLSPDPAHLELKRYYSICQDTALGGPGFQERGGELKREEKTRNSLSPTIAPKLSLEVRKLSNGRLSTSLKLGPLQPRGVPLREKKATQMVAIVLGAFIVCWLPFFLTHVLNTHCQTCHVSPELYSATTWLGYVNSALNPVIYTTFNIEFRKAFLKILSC
#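 Cells plated overnight at 1500 cells/well, then exposed to library compounds with dopamine controls for 90 minutes at 37 degrees C. DiscoveRx reagent added for 30–60 minutes at room temperature; luminescence read, quantitative HTS format.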
# KB-3-1 tox: KB-3-1 parental cell cytotoxicity | KB-3-1 viability, CellTiter-Glo ATP luminescence, 72 h | Potency, µM (titrated, usually from 46.1 µM), usual class: cytotoxic | 400,000 tested, 1.4% active; further: potency means the concentration at half of the fitted maximal effect; on the % scale 0 is the no-effect control and ±100 the full control effect; nearly all actives have a fitted effect of over 60% in size
#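 72 h, 37 °C compound treatment of KB-3-1 parental cells; CellTiter-Glo added, 10 min, luminescence read. Data corrected against DMSO-only plates and normalized before curve fitting.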
# DRD3 agonist: D3 dopamine receptor (human) agonism. 410,000 tested, 0.58% active. D3R DiscoveRx beta-arrestin cells, luminescence, 90 min. max activation, %; in the data active means max activation above about 30%; further: 0% is about no effect
#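 Cells at 1500/well, incubated overnight, then treated with pinned compounds (dopamine as control) for 90 min at 37 degrees C. DiscoveRx reagent added for 30 - 60 minutes at room temperature; luminescence read.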
# * marks the source's active call; other numbers are inactive results; i = inactive; u = inconclusive; x = no result shown; ! = not active in a repeat; [ ] = another dose, or the depositor's remark. Only some compounds are listed: those with a hit (about 8.9% of all), similar ones and a draw of the others. Unless noted, the call rests on the fitted dose curve; in most records, active means well fitted curve in the direction sought with a large enough effect; inconclusive means small, poorly fitted or top-dose-only effect, or another doubt; inactive means no such curve, though single readings can be large; an effect the other way counts as inactive or inconclusive.
SMILES,KB-V1 MDR tox,MCF10A rerep,SW480 rereplic,D3 antag,KB-3-1 tox,DRD3 agonist
Cc1ccc(C(=O)C(C(=O)/C=C/c2ccccc2)=C2SCCCS2)cc1,i,21µM*,u,0,8.2µM*,2
O=C(NC(=C(Cl)Cl)S(=O)(=O)c1ccc(Cl)cc1)c1ccccc1,u,u,u,u,i,-16
O=C(Nc1ccccc1)c1cccc(S(=O)(=O)NCc2ccco2)c1,23µM*,5%,-3%,11,u,1
Cc1cccc(C)c1NC(=O)C(c1ccccc1)N1CCN(C/C=C/c2ccccc2)CC1 (centres undefined),u,x,x,-13,i,-10
C=CCc1ccccc1OCCCCN1CCCC1,i,5%,-2%[9.22 µM],-83*,i,-12
COc1ccc(CCNC(=O)CCCn2c(=O)c3ccccc3n(Cc3c(C)cc(C)cc3C)c2=O)cc1OC,u,x,x,x,i,3
CCCSc1nc(-c2ccc(OC)cc2)cc(-c2ccccc2OC)c1C#N,u,x,x,x,i,-3
CCOc1ccc(NC(=O)C2CCCN(c3ccc(Sc4ccc(C)cc4)nn3)C2)cc1 (centres undefined),i,x,x,x,i,10
COc1ccc(OC)c(NC(=O)C(C)n2nc(C)c3c(C)n(-c4ccccc4)nc3c2=O)c1 (centres undefined),i,x,x,x,i,2
Cc1[nH]nc(-c2cccnc2)c1N=NN(C)C,16µM*,1.6µM*,2.6µM*,-90*,u,-14
C#CCOCCOCCOCCNc1nc(N2CCN(C(=O)CCCCCCCCCCNC(=O)[C@@H](CCSC)n3cc(CCO)nn3)CC2)nc(N2CCN(C(=O)CCCCCCCCCCNC(=O)[C@H]([C@@H](C)CC)n3cc(CCCCCN)nn3)CC2)n1,u,u,2%[9.22 µM],-2,u,-29
N#Cc1nc(-c2ccco2)oc1N1CCCC1,i,2%,6%,0,i,1
CCc1ccc2occ(CC(=O)Nc3nnc(C)s3)c2c1,i,x,x,x,i,8
COc1ccc(OC)c(C2C3=C(COC3=O)Nc3cc4c(cc32)OCO4)c1 (centres undefined),1.2µM*,0.26µM*,0.15µM*,-30,0.058µM*,-5
Cc1cc(C)nc(NN=C(c2ccccc2)c2ccccc2)n1,i,u,10µM*,15,i,0
Cc1ccccc1-c1nnc(CN2CCN(c3ccccn3)CC2)o1,i,x,x,x,i,50*
CC(C)C(=O)Nc1nnc(CSCc2ccccc2F)s1,18µM*,2%,-3%,9,i,3
Cc1ccc(CNC(=O)Cn2c3ncccc3c(=O)n2-c2ccccc2)cc1,i,x,x,x,i,4
O=C(CSCc1ccccc1)N/N=C/c1ccc(OCC(=O)N2CCCCC2)cc1,21µM*,25%,-12%,2,i,3
CCCOc1ccc(NC(=O)CC2C(=O)N(CC)C(=S)N2Cc2cccs2)cc1 (centres undefined),15µM*,8%,17%,22,u,12
O=C(N/N=C/c1cccc2ccccc12)c1cc2ccccc2o1,u,12µM*,114%,u,u,-9
COc1cccc2sc3cc(NCc4ccc5c(c4)OCO5)ccc3c(=O)c12,u,4.1µM*,u,28,i,-8
CN1c2ccccc2C(C)(C)C12CC(c1ccc(S(=O)(=O)N3CCCCC3)cc1)=NO2 (centres undefined),u,-6%,2%,13,i,3
COc1ccc(N2CC(NC(=O)CCc3ccccc3)CC2=O)cc1OC (centres undefined),i,x,x,x,i,4
O=C(Cn1nnc(-c2ccccc2-n2cnnn2)n1)N1CCCCC1,i,-3%,-3%,0,i,2
SMILES,KB-V1 MDR tox,MCF10A rerep,SW480 rereplic,D3 antag,KB-3-1 tox,DRD3 agonist
OCCN1CCN(Cc2cc(Cl)c3cccnc3c2O)CC1,5.8µM*,u,3.3µM*,u,u,-29
Cc1cccc(N2CCN(CC(O)COc3ccc4ccccc4c3)CC2)c1 (centres undefined),i,1%,-7%,u,i,47*
O=P(c1ccccc1)(c1ccccc1)N(c1ccccc1)c1ccccc1,i,4%,0%,-54*,i,-9
COCCN(CC(=O)Nc1cccc(C)c1C)C(=O)C1(c2ccc(Cl)cc2)CCC1,i,79%,-12%,-9,i,-10
Cc1cccc(COCC(Cc2ccccc2)N2CCN(C(=O)c3cc(Cl)cc(Cl)c3)CCC2=O)c1 (centres undefined),i,23µM*,18µM*,0,u,-26
COc1cc(CN(C(=O)c2cccc(C)c2)c2ccccn2)cc(OC)c1OC,i,x,x,x,i,4
